# In the library only some 12% were active in any assay of this set; here they are far more common.
# Pf growth 48h: P. falciparum growth inhibition at 48 hours (one generation); 5.9% of 310,000 active; P. falciparum luciferase growth in erythrocytes, 48 h; Potency, µM (highest dose often 28.7 µM), inactives show at the top dose activity change, negative = inhibition, usual class: inhibitors; also: % is scaled to controls: 0 for no effect and ±100 for the full control effect
#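 Here the parasites carry a stable luciferase gene and grow inside erythrocytes in Albumax-based RPMI medium with compound for one erythrocytic cycle. Activity is scored as loss of luminescent signal.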
# SARS PLpro yeast: SARS-CoV PLP inhibition in yeast | Potency, µM (highest dose often 32.9 µM), inactives show top-dose activity, positive = growth rescue, most hits filed as activators | S. cerevisiae expressing SARS-CoV PLpro, growth rescue | 0.19% of 330,000 active; calls by dose curve; also: 0% is about no effect; nearly all actives have a fitted effect of over 55% in size
# Pf growth 96h: P. falciparum growth inhibition at 96 hour, primary screen for plastid delayed-death inhibitors; Potency, µM (series often up to 28.7 µM), for inactives: at the highest dose activity change, negative = inhibition, hits mostly inhibitors; P. falciparum luciferase reporter growth, 96 h; 6.9% of 320,000 active; also: % is scaled to controls: 0 for no effect and ±100 for the full control effect
#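 Delayed-death screen, second-generation endpoint: infected erythrocytes, 2% hematocrit, 0.05% parasitemia final; 96 hours at 37 C, 5% CO2; luciferase detection reagent; luminescence decrease equals reduced growth.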
# Sm TGR block: inhibitors of Schistosoma mansoni thioredoxin glutathione reductase; 3% of 360,000 active; Potency, µM (highest dose often 114 µM), without a hit: top-dose activity change, negative = inhibition, hits mostly inhibitors; purified TGR, DTNB reduction, TNB absorbance 405 nm; AID 485364; Q962Y6; also: % is scaled to controls: 0 for no effect and ±100 for the full control effect; nearly all actives have a fitted effect of over 60% in size
#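 Kinetic colorimetric format: TGR-catalysed, NADPH-driven DTNB reduction monitored via TNB absorbance. Enzyme dispensed at 20 nM; compound exposure 15 min at room temperature before reaction start.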
# * hit, by the source's call; ? = inconclusive; . = no result shown; [ ] = dose if it differs, or a comment. Unless noted, calls follow the shape of the dose curve; as a rule, active = well fitted curve in the direction sought with a large enough effect; inconclusive = small, poorly fitted or top-dose-only effect, or another doubt; inactive = no such curve, though single readings can be large; an effect the other way counts as inactive or inconclusive. Potency is read from the fitted curve at half-maximal effect.
SMILES,Pf growth 48h,SARS PLpro yeast,Pf growth 96h,Sm TGR block
CCn1c(=O)cc(OCC(=O)Nc2ccccc2N2CCN(C)CC2)c2ccccc21,.,2%,9.3µM*,-4%
Cn1c2ccccc2c(=O)c2c(=O)n(Cc3ccco3)c(-c3ccc(Cl)cc3Cl)nc21,78%,0%,-3%,14µM*
O=C(Nc1cccc2ccccc12)c1ccc([N+](=O)[O-])cc1,27%,2%,7.4µM*,6%
COc1ccc(C(C)=O)cc1COc1ccc([N+](=O)[O-])c(C)c1,-6%,-1%,22%[5.75 µM],?
O=c1cc(CN2CCN(c3cccc(Cl)c3)CC2)c2cc(O)c(-c3ccccc3)cc2o1,2.1µM*,1%,?,-11%
Cc1ccc(S(=O)(=O)NC2OC(=O)C(Cl)=C2Cl)cc1 (stereo not drawn),13%,21%,?,2.8µM*
CC(C)CN(CCCNC(=O)CN1C(=O)COc2ccc(S(=O)(=O)N3CCCCCC3)cc21)CC(C)C,?,?,?,-4%
O=[N+]([O-])CC(c1ccc(F)cc1)c1c[nH]c2ccccc12 (stereo not drawn),?,-8%,?,-7%
Cc1cc(C)cc(NC(=O)C2CCN(c3cc(C)nc4c(-c5ccc(Cl)cc5)c(C)nn34)CC2)c1,.,.,.,-8%
O=C(C1=C(O)C(=O)N(CCCN2CCOCC2)C1c1ccc(Cl)cc1)c1cc2ccccc2o1 (stereo not drawn),10%,-6%,48%,?
CNC(=S)N(CCc1c(C)[nH]c2ccc(C)cc12)Cc1cc(OC)c(OC)c(OC)c1,0%,-1%,10µM*,-2%
CC(=O)Nc1ccc(S(=O)(=O)N2CCN(CCCOc3ccccc3Cl)CC2)cc1,.,2%,6.6µM*,-26%
Cc1ccc(NC(=O)CNc2ccc(OC(C)C)cc2)c(C)c1,?,1%,13µM*,-30%
Cc1ccc(-c2ccc(C(=O)NCc3ccccc3)o2)c2ccccc12,?,-12%,10µM*,40µM*
O=C(O)C(Cc1ccccc1)N=C(NS(=O)(=O)c1ccccc1)c1ccccc1 (stereo not drawn),.,3%,.,.
CC(C)CNC(=O)C1CCN(c2ccc(S(=O)(=O)N3CCOCC3)cc2[N+](=O)[O-])CC1,?,3%,?,10%
COC(=O)c1c(NC(=O)c2ccc(S(=O)(=O)N3CCCCC3)cc2)sc2c1CCN(C)C2,.,.,.,-18%
O=C(c1ccccc1)c1ccc2nc(-c3ccco3)c(-c3ccco3)nc2c1,-4%,-2%,7%,.
CC(=O)Nc1ccc(-c2csc(N3CCC(C(N)=O)CC3)n2)cc1,?,.,-5%,.
CC(C)CN1CCN(C(=O)CCc2nnc(Cc3c[nH]c4ccccc34)o2)[C@@H](C)C1=O,-19%,3%,-12%,20µM*
COc1cc(OC)c2c(C)c(Cl)c(=O)oc2c1,32%,-3%,10µM*,-1%
Cc1c(OCC(=O)NCCCN2CCOCC2)ccc2c1oc(=O)c1ccccc12,?,-10%,?,0%
COc1ccc(C2CC(=O)c3cnc(NC(=O)c4cc(OC)cc(OC)c4)nc3C2)cc1 (stereo not drawn),-15%,1%,-26%,0%
COc1ccc(S(=O)(=O)N2CCN(C(=O)COc3ccc(C)c(C)c3)CC2)cc1OC,10µM*,1%,1%,-24%
CCCNC(=O)COc1coc(CN2CCN(c3ccc(F)cc3)CC2)cc1=O,-3%,5%,?,-1%
SMILES,Pf growth 48h,SARS PLpro yeast,Pf growth 96h,Sm TGR block
CC(=O)Nc1cccc(NC(=O)CSc2nnnn2Cc2ccccc2)c1,33%,8%,5.9µM*,16%
Cc1ccc(C(C(=O)NC2CCCCC2)N(Cc2ccco2)C(=O)C2COc3ccccc3O2)o1 (stereo not drawn),7.4µM*,-1%,.,-16%
CC(=O)OCC1=C(C(=O)O)N2C(=O)[C@@H](N)[C@@H]2SC1,-6%[12.8 µM],.,-10%[12.8 µM],.
CCCCC1CCC(C(=O)N(CCOC)c2c(N)n(CC(C)C)c(=O)[nH]c2=O)CC1 (stereo not drawn),12%,-1%,-10%,3%
CCOC(=O)C1CCCN(C(=O)c2sc3nc(-c4ccc(OC)cc4)cn3c2C)C1 (stereo not drawn),13µM*,-2%,-16%,3%
CCc1c(C2(O)CCCCC2)[nH]c2ncccc12,14%,-6%,?,-2%
CC(C)Cn1c(-c2ccco2)nc2c(c(=O)c3ccccc3n2C)c1=O,1.3µM*,-10%,1.2µM*,-21%
Cn1nc(C(F)(F)F)c(C(=O)Nc2ccc(F)cc2F)c1Sc1cccc(C(F)(F)F)c1,9.3µM*,15%,8.3µM*,24%
Cc1ccc(-n2nc3c(=O)n(CCCC(=O)NCc4ccc(C)o4)nc(C)c3c2C)cc1,10µM*,10%,?,-26%
O=C(Nc1ccccc1C(=O)O)c1ccc(NC(=O)C2CCCCC2)cc1,-8%,-1%,?,-29%
COc1ccc(C(C)=O)cc1COC(=O)c1ccc(N)c([N+](=O)[O-])c1,-14%,0%,?,8.9µM*
Cc1ccc(N2CC(C(=O)OCc3nnc(-c4ccccc4)o3)CC2=O)cc1 (stereo not drawn),39%,-7%,12%,-1%
CCOC(=O)C1CCN(C(=O)COC(=O)CSc2ccc(C(N)=O)cc2[N+](=O)[O-])CC1,29%,8%,43%,0%
Oc1ccc(N=Nc2ccc3c(c2)OCCO3)c2ncccc12,?,4%,1µM*,-12%
O=C(Nc1ccc(S(=O)(=O)Nc2ncccn2)cc1)c1ccc(Cl)c([N+](=O)[O-])c1,-12%,-6%,0%,-22%
COc1ccc(OC)c(C(=O)c2coc3ccc(O)cc23)c1,16%,-12%,10µM*,-1%
CC1(C)Cc2c(sc3c2c(=O)n(Cc2ccccc2)c2nncn32)CO1,0%,4%,-25%,1%
CCC(Sc1nnc(C)s1)C(=O)Nc1nccs1 (stereo not drawn),13%,1%,.,1%
CCN1CCN(CC(=O)c2cc(Cl)ccc2Cl)CC1,?,-3%,?,18µM*
Cc1c(C(=O)NCCc2ccccc2)cccc1-n1cnc2cccnc21,.,.,.,-3%
O=C(/C=C/c1ccco1)Nc1ccc(Cl)c(S(=O)(=O)N2CCOCC2)c1,?,0%,-29%,8.9µM*
Cc1cccc(NS(=O)(=O)c2cccs2)c1,.,5%,37%,-1%
CCOC(=O)c1cccc(NC(=O)COc2nsnc2N2CCOCC2)c1,?,-1%,-12%,-4%
Cc1c(NS(=O)(=O)c2ccccc2)cc(Cl)c(O)c1C,-6%,?,.,3.5µM*
Cc1ccc(C)c(S(=O)(=O)N2CCCOC2CNC(=O)C(=O)NC2CC2)c1 (stereo not drawn),1%,-4%,8%,-20%
CC/C(=N\Nc1ccnc2cc(Cl)ccc12)c1ccc(O)cc1,1.7µM*,-8%,1.3µM*,50µM*
CC(C)Oc1cccc(C(=O)Nc2ncn[nH]2)c1,28%,-6%,?,0%
Cc1cccc(C)c1N1C(=O)CC(N(O)c2ccccc2)C1=O (stereo not drawn),-5%,-4%,.,14µM*

# From PubChem BioAssay
